The record followed here is PubChem BioAssay AID1626 (SRMLSC, 2009).

Screen size: about 220,000 compounds; about 2,000 (0.91%) were called active. Another 2% or so got no clear call; they are omitted. Cut-off read from the data, not from the text of the source: inconclusive = inhibition above about 80% without an active follow-up result; inactive = below that; test concentration not stated here. Not all results are given here. Measured potencies and affinities stand elsewhere.

The assay is described as follows: M. tuberculosis H37Rv growth inhibitors, H37Rv strain (AID 1626).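 Note: bacteria incubated seven days before Alamar blue readout; 0% = bacteria only wells and 100% = bacteria with antibiotic wells.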 As to conditions: active compounds read high, concentration not given here.
A word on the inhibition: it is the change of the read-out against control, counted positive when it falls. Turning to `O=c1oc2cc([N+](=O)[O-])ccc2nc1/C=C(\O)c1cccc(Br)c1`, the inhibition is -3.89% (inactive). For `Cc1ccc(/C(O)=C/c2nc3cc(C)ccc3oc2=O)cc1`, the inhibition is 16.9% (inactive). The value for `Cc1ccc2oc(=O)c(/C=C(\O)c3cccs3)nc2c1` was -2.1% (inactive); that for `Cc1ccc2oc(=O)c(/C=C(\O)c3sc(C)nc3C)nc2c1` was -8.77% (inactive); that for `Cc1ccc2oc(=O)c(/C=C(\O)c3ccccc3)nc2c1` was -10.4% (inactive).

With `O=c1oc2cc([N+](=O)[O-])ccc2nc1/C=C(O)/C=C/c1ccccc1`, the inhibition was -2.36% (inactive). As for `O=c1oc2ccccc2nc1/C=C(O)/C=C/c1ccc(F)cc1`, the figure is 63.9% (inactive); as for `C/C(O)=C\c1nc2ccccc2oc1=O`, 75.9% (inactive). For `C=CCc1cc(OC)ccc1OCCOCCN1CCc2ccccc2C1`, the inhibition is 6.94% (inactive).

Take `COc1cccc(CNc2ccc(F)c(Cl)c2)c1`: the inhibition was 12.1% (inactive).

Consider `OCCC1CN(Cc2cccnc2)CCN1CCc1ccccc1` (centres undefined), for which the inhibition is -0.305% (inactive). As to `Cc1ccc(-c2c[n+](CC(=O)c3cccs3)c3n2CCC3)cc1`, the inhibition is 18.1% (inactive). Regarding `O=C(C[n+]1cc(-c2ccc(F)cc2)n2c1CCC2)c1cccs1`, the inhibition was 0.03% (inactive). The value for `O=C(C[n+]1cc(-c2ccccc2)n2c1CCCCC2)c1ccc(Cl)cc1` was 18.6% (inactive); that for `O=C(C[n+]1cc(-c2ccccc2)n2c1CCC2)c1cccs1` was -2.31% (inactive). Take `O=C(C[n+]1cc(-c2ccc(F)cc2)n2c1CCC2)OCc1ccccc1`: the inhibition is -9.6% (inactive). The value for `O=C(C[n+]1cc(-c2ccc(Cl)cc2)n2c1CCCCC2)c1ccccc1` was -4.68% (inactive); that for `O=C(C[n+]1cc(-c2ccccc2)n2c1CCC2)OCc1ccccc1` was -7.15% (inactive). As for `COc1ccc(-c2c[n+](CC(=O)N3c4ccccc4Sc4ccccc43)c3n2CCC3)cc1`, the inhibition is 78.6% (inactive). The value for `O=C1CC(SCCc2nc3ccccc3[nH]2)C(=O)N1c1ccc(F)cc1` (centres undefined) was -1% (inactive); that for `CS(=O)(=O)N(CC(=O)NC1CCCC1)Cc1ccc(Cl)cc1` was -2.78% (inactive); that for `Cc1nc(Cl)c(C(=O)NC(C)(C)C)c(C)c1Cl` was -4.14% (inactive). As for `COc1ccc(N2C(=O)CCC(C(=O)NCc3ccccn3)C2c2ccc(OC)c(OC)c2)cc1` (centres undefined), the figure is -14.1% (inactive). As for `CC(=O)N1CCN(c2ccc([N+](=O)[O-])cc2C=C2C(=O)NC(=O)NC2=O)CC1`, the figure is 7.44% (inactive); as for `CSc1nc2ccccc2n1CC(=O)Nc1ccccc1`, -4.24% (inactive). `Cc1[nH]c2ccc(C(=O)OCCN(C)C)cc2c1C`: the inhibition was -4.75% (inactive).

As for `O=C(C[n+]1cc(-c2ccc(Cl)c(Cl)c2)n2c1CCC2)c1cccs1`, the inhibition is 3.68% (inactive). The value for `O=C(C[n+]1cc(-c2ccc(Cl)c(Cl)c2)n2c1CCC2)OCc1ccccc1` was 4.51% (inactive); that for `CCOCCCNCc1ccc(OC)cc1` was -2.12% (inactive).

On to `N#Cc1nc(-c2ccccc2F)oc1NCCc1ccccn1`, for which the inhibition was 4.27% (inactive). As for `Cc1cc(C)cc(NC(=O)Nc2ccc3c(c2)N(C)C(=O)CS3)c1`, the figure is 1.91% (inactive); as for `CCC1CCC/C1=N\NC(=O)c1cc(C)[nH]n1` (centres undefined), -7.04% (inactive); as for `CC(C)(C)C(=O)COc1ccccc1[N+](=O)[O-]`, 0.09% (inactive). The value for `NNC(=O)COc1ccccc1[N+](=O)[O-]` was -1.65% (inactive); that for `CC(C)(Oc1ccc(Cl)cc1)C(=O)N/N=C/c1cn[nH]c1-c1ccccc1` was -0.17% (inactive).

On to `CC1CCC2(CC1)OCC1(CCC3(COC4(CCC(C)CC4)OC3)C1=O)CO2` (centres undefined), for which the inhibition is -1.15% (inactive). As for `CCOC(=O)CNC(=O)CNC(=O)c1ccc(OC)cc1`, the figure is -5.13% (inactive); as for `CCCCOc1ccc(C(=O)NCC(=O)NCC(=O)OCC)cc1`, 5.43% (inactive); as for `Cc1ccc(S(=O)(=O)N(C)C)cc1-n1c(SCC(=O)Nc2ccccc2)nc2ccccc2c1=O`, 1.63% (inactive). As for `CCOC(=O)N1CCN(c2cc(NCCO)c([N+](=O)[O-])c3nonc23)CC1`, the figure is -2.1% (inactive); as for `Cc1nnc(Sc2cc(NCCO)c([N+](=O)[O-])c3nonc23)s1`, -7.45% (inactive); as for `Cc1nnc(Sc2cc(NCCCO)c([N+](=O)[O-])c3nonc23)s1`, -2.43% (inactive). As for `Cn1ccnc1Sc1cc(NCCCO)c([N+](=O)[O-])c2nonc12`, the figure is 2.79% (inactive). For the molecule `COC(=O)CNC(=O)COC(=O)/C=C/c1ccccc1[N+](=O)[O-]`, the inhibition is 3.19% (inactive). The value for `Cc1ccc(S(=O)(=O)NCCc2nnc3ccc(NCCCOC(C)C)nn23)cc1` was 0.94% (inactive).

As for `CC1(c2ccc([N+](=O)[O-])cc2)CC(C)(C)N(C(=O)c2ccccc2)c2ccccc21` (centres undefined), the inhibition is 6.73% (inactive). Take `CC1(c2cc([N+](=O)[O-])cc([N+](=O)[O-])c2)CC(C)(C)N(C(=O)c2ccccc2)c2ccccc21` (centres undefined): the inhibition was 2.82% (inactive).

For the molecule `CC(=O)C1=C(O)C(=O)N(Cc2ccco2)C1c1ccc2c(c1)OCO2` (centres undefined), the inhibition was -9.04% (inactive).

For the molecule `CC(C)NC(=O)C(=O)NCCc1ccc(Cl)cc1`, the inhibition was -1.47% (inactive). As for `CCOC(=O)c1c(C)[nH]c(NC(=O)Nc2c(C)n(C)n(-c3ccccc3)c2=O)c1C`, the figure is -2.03% (inactive); as for `COc1ccc(O)c2c(=O)c3c(OC)cc4c(c3oc12)C1C=COC1O4` (centres undefined), -3.61% (inactive); as for `Cn1cc(CN2CCCC(C(=O)c3ccc(-c4ccccc4)cc3)C2)cn1` (centres undefined), -1.15% (inactive). The value for `CSc1ccccc1C(=O)C1CCCN(Cc2cnn(-c3ccccc3)c2)C1` (centres undefined) was 0.775% (inactive); that for `Cc1ccc(NC(=O)/C=C\C(=O)NCC(=O)O)cc1` was -2.38% (inactive); that for `COC(=O)C1=C(C(=O)OC)[C@@H]2Nc3ccccc3[C@@]23C[C@@H](C(=O)OC)N(C(=O)c2ccco2)C3=N1` was -1.72% (inactive). Turning to `O=C(NCc1cn(-c2ccccc2)nc1-c1ccccc1)c1cccc([N+](=O)[O-])c1`, the inhibition was 10.1% (inactive). Take `O=C(NCc1ccco1)c1cc([N+](=O)[O-])ccc1Cl`: the inhibition was -6.78% (inactive). As for `Cc1ccc(C(=O)NCc2ccco2)cc1[N+](=O)[O-]`, the figure is 0.79% (inactive). The value for `O=C(NCc1cn(-c2ccccc2)nc1-c1ccccc1)c1ccc([N+](=O)[O-])cc1` was -4% (inactive).
